# The whole screen tested about 5,400 compounds, of which about 190 (3.5%) showed an effect of 50% or more. The sample as a whole holds a higher share of strong results than the screen did. Positions of bridges follow the written chain, without caps; N, C: chain ends. Non-standard residues stand in square brackets, D forms with d. Residues, ends and D or L forms follow the SMILES beside them. ξ: configuration not given here. *: point of attachment. Heptanoyl(5-Me) = CCC(C)CCCC(=O)*; ξThr(3R) = C[C@@H](O)C(N)C(=O)O; Dab = NCC[C@H](N)C(=O)O
# Test system: Vero-E6
# Test: primary screen, phospholipidosis by LipidTOX staining; higher = more effect of the substance
# Details: 10 µM
# How it was run: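 Single-concentration screen at 10 μM, with DMSO 0.1 v/v % and amiodarone 10 μM as controls. Read-out is LipidTOX Red phospholipid staining, which tolerates aldehyde fixation, in Vero-E6 cells.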
row,Structure (SMILES),result_ITMP [%]
1,CCC(C)[C@H]1O[C@]2(C=C[C@@H]1C)C[C@@H]1C[C@@H](C/C=C(\C)[C@@H](OC3C[C@H](OC)C(O[C@H]4C[C@H](OC)[C@@H](O)[C@H](C)O4)[C@H](C)O3)[C@@H](C)/C=C/C=C3\CO[C@@H]4[C@H](O)C(C)=C[C@@H](C(=O)O1)[C@]34O)O2 (some centres unmarked),-3.77
2,CC[C@H]1[C@@H](O)[C@@H]2[C@H](CC[C@]3(C)[C@@H]([C@H](C)CCOS(=O)(=O)[O-])CC[C@@H]23)[C@@]2(C)CC[C@@H](O)C[C@@H]12,-1.93
3,O=C(O[C@H]1C[C@H]2CC[C@@H](C1)[N+]21CCCC1)C(O)(c1ccccc1)c1ccccc1,-3.78
4,O=S(=O)([O-])CC(S)CS (centres unmarked),-3.17
5,C=CCN(C)CCCCCCOc1ccc(C(=O)c2ccc(Br)cc2)c(F)c1,92.9
6,Cc1cc2c(s1)Nc1ccccc1N=C2N1CCN(C)CC1,-8.9
7,CCN(CC)CCOC(=O)C(c1ccccc1)c1ccccc1,3.73
8,CC(=O)OCC1=C(C(=O)[O-])N2C(=O)[C@@H](NC(=O)CCCC(N)C(=O)[O-])C2SC1 (some centres unmarked),1.34
9,CN/C(=N\C#N)NCCSCc1nc[nH]c1C,-2.74
10,CC1(C)S[C@@H]2[C@H](NC(=O)[C@H](NC(=O)N3CCN(S(C)(=O)=O)C3=O)c3ccccc3)C(=O)N2[C@H]1C(=O)[O-],-2.91
11,O=C(O)c1cc(O)c2ccccc2n1,3.47
12,CC1(C)[C@@H]2C[C@H]1[C@@](C)(O)[C@@H](O)C2,-2.34
13,COc1ccc(C(=O)c2c(C)n(CCN3CCOCC3)c3ccccc23)cc1,0.58
14,CCOc1ccc(-c2nc(-c3cccc4c3CCC4NCCO)no2)cc1OCC (centres unmarked),108
15,N=C(N)Nc1nc(CSCCN/C=N/S(=O)(=O)c2ccc(Br)cc2)cs1,0.59
16,CCOc1ccc(S(=O)(=O)[O-])c2cccnc12,-2.55
17,CCN1CCN(Cc2ccc(Nc3ncc(F)c(-c4cc(F)c5nc(C)n(C(C)C)c5c4)n3)nc2)CC1,76.7
18,CSCCC(N)C(=O)O (centres unmarked),-3.06
19,COc1ccc(OCC2c3cc(OC)c(OC)cc3CCN2C(=O)c2cccc(Cl)c2)cc1 (centres unmarked),-4.92
20,CN1C2CC(O)[C@H]1C[C@@H](OC(=O)[C@H](CO)c1ccccc1)C2 (mixture of isomers),-3.11
21,CN(C)C(=O)C(CCN1CCC(O)(c2ccc(Cl)cc2)CC1)(c1ccccc1)c1ccccc1,67.2
22,NCCCCCC(O)(P(=O)([O-])O)P(=O)(O)O,-0.14
23,CN1CCN(C(c2ccccc2)c2ccccc2)CC1,16.1
24,CC1=CC(=O)[N-]S(=O)(=O)O1,-5.65
25,C1=C/COCc2cc(ccc2OCCN2CCCC2)Nc2nccc(n2)-c2cccc(c2)COC/1,78.8

row,Structure (SMILES),result_ITMP [%]
1,CN(C(=O)Cc1ccccc1)C(CN1CCCC1)c1ccccc1 (centres unmarked),6.1
2,C[C@@H](O)[C@H]1C(=O)N2C(C(=O)[O-])=C(S[C@@H]3CN[C@H](C(=O)Nc4cccc(C(=O)O)c4)C3)[C@H](C)[C@H]12,-0.24
3,C[CH2][Hg][S]c1ccccc1C(=O)[O-],6.82
4,"C[C@@H]1NC(=O)[C@@H]2CCCN2C(=O)[C@H](CC(N)=O)NC(=O)[C@@H]2CSSC[C@H](N)C(=O)N[C@H]3CSSC[C@H](NC1=O)C(=O)NC([C@@H](C)O)C(=O)NCC(=O)N[C@H](C(=O)N[C@@H](Cc1ccc(O)cc1)C(=O)O)CSSC[C@H](NC(=O)[C@H](Cc1ccc(O)cc1)NC(=O)[C@H](CCC(=O)O)NC3=O)C(=O)N2 (stereo partly drawn) (H-CCEYCCNPAC[ξThr(3R)]GCY-OH; disulfide 1-6, 2-10, 5-13)",-6.32
5,Cc1cccn2c(=O)c(/C=C(\C#N)c3nc4ccccc4s3)c(Oc3ccc(F)cc3)nc12,-3.48
6,NC1(c2ccc(-c3nc4ccn5c(=O)[nH]nc5c4cc3-c3ccccc3)cc2)CCC1,87.1
7,COc1cc2ncnc(Nc3ccc(F)c(Cl)c3)c2cc1NC(=O)/C=C/CN1CCCCC1,19.4
8,CC(C)Cc1ccc(C(C)C(=O)O)cc1 (centres unmarked) [R4A_0001344_001 / SPE_A17655518],-3.6
9,CC[C@@]1(C2O[C@@H](C3O[C@@](O)(CO)[C@H](C)C[C@@H]3C)C[C@@H]2C)CC[C@H]([C@]2(C)CCC3(C[C@H](O)[C@@H](C)[C@@H]([C@H](C)[C@@H](OC)[C@H](C)C(=O)[O-])O3)O2)O1 (some centres unmarked),-2.43
10,O=C(Nc1ccc(CN2CCOCC2)cc1)c1ccc(-c2cccc(Cl)c2)o1,56.3
11,Cn1nnnc1SCC1=C(C(=O)[O-])N2C(=O)[C@@H](NC(=O)[C@H](O)c3ccccc3)[C@H]2SC1,-1.4
12,NC(Cc1c[nH]c2ccc(O)cc12)C(=O)O (centres unmarked),-1.81
13,CCCC(=O)Nc1ncnc2c1ncn2C1O[C@@H]2COP(=O)([O-])O[C@H]2[C@H]1OC(=O)CCC (some centres unmarked),-5.79
14,O=C(c1ccc(F)c(F)c1Nc1ccc(I)cc1F)N1CC(O)([C@@H]2CCCCN2)C1,78.8
15,O=C(O)C[CH2][Ge](=[O])[O][Ge](=[O])[CH2]CC(=O)O,-3.6
16,CC1(C)S[C@@H]2[C@H](NC(=O)C(C(=O)[O-])c3ccsc3)C(=O)N2[C@H]1C(=O)[O-] (some centres unmarked),-2.7
17,C[C@H](CCC(=O)[O-])[C@H]1CCC2C3C(=O)CC4CC(=O)CC[C@]4(C)C3CC(=O)[C@@]21C (some centres unmarked),4.65
18,c1cc2c(cc1C1CCCCC1)c1c3n2CCNC3CCC1 (centres unmarked),84.2
19,CN1CCCN(C(c2ccccc2)c2ccc(Cl)cc2)CC1 (centres unmarked),82.5
20,CC(C)(C)CCN1C[C@@H]2[C@@H](CNC(=O)c3cc(Cl)cc(Cl)c3)[C@@H]2C1,20.6
21,COc1ccc(C(=O)NCc2ccc(OCCN(C)C)cc2)cc1OC,6.48
22,O=S(=O)([O-])CCCS(=O)(=O)[O-],-2.16
23,Oc1ccnc(S)n1,-2.88
24,CC(C)(C)c1ccc(C(O)CCCN2CCC(C(O)(c3ccccc3)c3ccccc3)CC2)cc1 (centres unmarked),-4.73
25,CC(C)c1cnn2c(NCc3ccccc3)cc(NCCCCCCN)nc12,53.6

row,Structure (SMILES),result_ITMP [%]
1,CC(C)CCN1c2nc(Nc3cc(F)c(O)c(F)c3)ncc2N(C)C(=O)C1C (centres unmarked),17.5
2,CC(N)Cc1c[nH]c2ccc(OCc3cccs3)cc12 (centres unmarked),55.2
3,CCCCN(CCCC)CCCOC(=O)c1ccc(N)cc1,4.87
4,O=C(Nc1ccccc1)OCC(CN1CCCCC1)OC(=O)Nc1ccccc1 (centres unmarked),54.4
5,CN1CCN(C(c2ccccc2)c2ccc(Cl)cc2)CC1 (centres unmarked),44.4
6,CCC(C)CCCC(=O)N[C@@H](CCN)C(=O)N[C@H](C(=O)N[C@@H](CCN)C(=O)N[C@H]1CCNC(=O)[C@H]([C@@H](C)O)NC(=O)[C@H](CCN)NC(=O)[C@H](CCN)NC(=O)[C@H](CC(C)C)NC(=O)[C@@H](CC(C)C)NC(=O)[C@H](CCN)NC1=O)[C@@H](C)O (stereo partly drawn) [R4A_0005175_001 / SPE_A36456202] ({Heptanoyl(5-Me)}-[Dab]T[Dab][Dab][Dab][dL]L[Dab][Dab]T; lactam 4-C),-0.45
7,CC1(COc2ccc3c(c2)ncn3-c2ccc3cccc(N4CCC(N)CC4)c3n2)COC1,64.2
8,CCCCCCCCCCCCCC(=O)[O-].CCCCCCCCCCCCCC(=O)[O-].NC1CCCCC1N.[Pt+2],0.26
9,C[C@]12C=CC(=O)N[C@@H]1CC[C@@H]1[C@@H]2CC[C@]2(C)[C@@H](C(=O)Nc3cc(C(F)(F)F)ccc3C(F)(F)F)CC[C@@H]12,-3.63
10,CC1(C)[C@@H]2CC[C@@]1(C)C(=O)C2 [R4A_0000828_001 / SPE_K10034334],-2.3
11,c1ccc(C2CN3CCSC3=N2)cc1 (centres unmarked) [R4A_0001404_001 / SPE_K73107279],-7.98
12,NC[C@@H]1O[C@H](O[C@H]2[C@@H](O)[C@H](O[C@@H]3[C@@H](O)[C@H](N)C[C@H](N)[C@H]3O[C@H]3O[C@H](CN)[C@@H](O)[C@H](O)[C@H]3N)O[C@@H]2CO)[C@H](N)[C@@H](O)[C@@H]1O,-2.72
13,COc1cc2ncn(-c3cc(OCc4ccccc4C(F)(F)F)c(C(N)=O)s3)c2cc1OC,-2.1
14,c1ccc2c(c1)Sc1ccccc1N2CC1CN2CCC1CC2 (centres unmarked),71.6
15,CC1(C)S[C@@H]2C(N3C(=O)[C@@H](c4ccccc4)NC3(C)C)C(=O)N2[C@H]1C(=O)[O-] (some centres unmarked),-1.52
16,CC/C(=C(\c1ccc(O)cc1)c1ccc(OCCN(C)C)cc1)c1ccccc1,20.4
17,Cc1onc(O)c1CC(N)C(=O)O (racemic) [R4A_0004356_001 / SPE_A34716233],0.42
18,Cc1cc(-c2cc(O)ccc2Cl)cc2nnc(Nc3ccc(OCCN4CCCC4)cc3)nc12,-2.38
19,C[C@]12CC[C@H](O)C[C@H]1CC[C@@H]1[C@@H]2CC[C@]2(C)[C@@H](c3ccc(=O)oc3)C[C@H]3O[C@]132,-2.23
20,O=C(Nc1ccc2c(O)cc(S(=O)(=O)[O-])cc2c1)Nc1ccc2c(O)cc(S(=O)(=O)[O-])cc2c1,-7.47
21,C[C@@H](Oc1cc(-c2cnn(C3CCNCC3)c2)cnc1N)c1c(Cl)ccc(F)c1Cl,75
22,CC(C)NCC(O)COc1ccc(CC(N)=O)cc1 (stereo not drawn) [R4A_0002533_001 / SPE_K44993696],-2.42
23,CN1[C@@H]2CC[C@H]1C[C@@H](OC(=O)N1Cc3ccccc3NC1=O)C2,-1.56
24,Nc1ncnc2c1nc(Br)n2[C@@H]1O[C@@H]2COP(=O)([O-])O[C@H]2[C@H]1O,15.8

# From paper PMC13083723 (Patterns, 2026)
